{"source": "PubChem BioAssay AID720706", "about": "(Broad Institute, 2013)", "note": "Where “and” joins values, the source holds several entries; their conditions need not be identical. Equal entries are not always repeated. Hit rate of the full screen: of about 350,000 compounds, about 5,500 (1.6%) were called active.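 Rule for the calls: active = significant combined selectivity score with lowered wild-type GFP, culture density cut under 30%, mutant RFP and density less affected; inactive = any of these conditions unmet.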 The list comes from a sample in which actives are over-represented; it also holds similar structures and randomly drawn compounds.", "data": [{"test": "GFP drop in mixed WT/humanized-ribosome E. coli culture – GFP/RFP fluorescence, OD600, single point, bacterial rRNA inhibitor project, primary screen (AID 720706)", "conditions": "E. coli WT GFP vs humanized-ribosome RFP mutants, 24 h; GFP signal change (wild-type ribosome): stronger effect = lower value, concentration not given here unless noted; OD600 change: measured here: OD600 growth unless noted; RFP signal change: measured here: RFP humanized mutant strains, concentration not given here unless noted", "values": [{"molecule": "O=[N+]([O-])c1cnc2ccc3ccccc3c2c1", "GFP signal change (wild-type ribosome)": "-67.7% (inactive)", "OD600 change": "-75.7%", "RFP signal change": "-31.1%"}, {"molecule": "COC(=O)[C@@H]1[C@@H](CO)[C@@H]2Cn3c(ccc(C4=CCCCC4)c3=O)[C@H]1N2CC1CC1", "GFP signal change (wild-type ribosome)": "-0.199% (inactive)", "OD600 change": "-2.21%", "RFP signal change": "-0.887%"}, {"molecule": "COc1cccc(-c2ccc3n(c2=O)C[C@@H]2[C@@H](CO)[C@H](C(=O)O)[C@H]3N2C(=O)c2cnccn2)c1", "GFP signal change (wild-type ribosome)": "0.18% (inactive)", "OD600 change": "2.71%", "RFP signal change": "-2.44%"}, {"molecule": "C[C@]12CCC3C(CC[C@H]4[C@H](O)[C@H](O)CC[C@]34C)C1CCC2=O", "note": "(stereo not given in full)", "GFP signal change (wild-type ribosome)": "-22.2% (inactive)", "OD600 change": "-18.8%", "RFP signal change": "3.96%"}, {"molecule": "Clc1ccc([C@@H]2CC3CCC2N3)cn1", "note": "(stereo not given in full)", "GFP signal change (wild-type ribosome)": "0.922% [stronger effect = lower value, DMSO median 0, no signal -100] (inactive)", "OD600 change": "-1.31% [measured here: OD600 growth, DMSO median 0, no signal -100]", "RFP signal change": "-1.9% [measured here: RFP humanized mutant strains, DMSO median 0, no signal -100, concentration not given here]"}, {"molecule": "O=S(=O)(c1ccccc1)N1CCC2CCNC2C1", "note": "(stereo not given)", "GFP signal change (wild-type ribosome)": "32.8% [stronger effect = lower value, DMSO median 0, no signal -100] (inactive)", "OD600 change": "20.2% [measured here: OD600 growth, DMSO median 0, no signal -100]", "RFP signal change": "4.31% [measured here: RFP humanized mutant strains, DMSO median 0, no signal -100, concentration not given here]"}, {"molecule": "O=C(CN1CCCC1=O)NCCc1ccccc1", "GFP signal change (wild-type ribosome)": "13.1% (inactive)", "OD600 change": "9.85%", "RFP signal change": "2.04%"}, {"molecule": "O=C(Cc1ccncc1)N1CCCCN2[C@H](CO)[C@@H](c3ccc(C#CC4(O)CCCC4)cc3)[C@H]2C1", "GFP signal change (wild-type ribosome)": "5.65% (inactive)", "OD600 change": "9.16%", "RFP signal change": "1.41%"}, {"molecule": "C[C@]12CCC3C(CC[C@H]4C[C@@H](O)CC[C@]34C)C1C[C@@H](O)[C@H]2O", "note": "(stereo not given in full)", "GFP signal change (wild-type ribosome)": "-1.03% (inactive)", "OD600 change": "2.49%", "RFP signal change": "0.13%"}, {"molecule": "CC12CCC3C(CCC4CC(=O)CCC43C)C1CC(=NO)C2=O", "note": "(stereo not given)", "GFP signal change (wild-type ribosome)": "-22% (active)", "OD600 change": "-9.98%", "RFP signal change": "4.28%"}, {"molecule": "CCC(C)NC1(c2ccccc2)CCCCC1", "note": "(stereo not given)", "GFP signal change (wild-type ribosome)": "11.4% (inactive)", "OD600 change": "7.39%", "RFP signal change": "4.1%"}, {"molecule": "Cc1ncoc1C(=O)NCC1=C(c2cccc3ccccc23)C[C@@H]2CC[C@H]1N2Cc1ccco1", "GFP signal change (wild-type ribosome)": "5.41% (inactive)", "OD600 change": "-0.665%", "RFP signal change": "-7.54%"}, {"molecule": "C=CCN1[C@@H]2CN(S(C)(=O)=O)C[C@H]1C2c1ccc(Br)cc1", "note": "(stereo not given in full)", "GFP signal change (wild-type ribosome)": "0.44% [stronger effect = lower value, DMSO median 0, no signal -100] (inactive)", "OD600 change": "-2.24% [measured here: OD600 growth, DMSO median 0, no signal -100]", "RFP signal change": "0.309% [measured here: RFP humanized mutant strains, DMSO median 0, no signal -100, concentration not given here]"}, {"molecule": "COC(=O)[C@@H]1[C@@H](CO)[C@@H]2Cn3c(ccc(-c4ccc(F)cc4)c3=O)[C@H]1N2C(C)=O", "GFP signal change (wild-type ribosome)": "-1.54% (inactive)", "OD600 change": "-1.06%", "RFP signal change": "-2.02%"}, {"molecule": "COC(=O)[C@@H]1[C@@H](CO)[C@@H]2Cn3c(ccc(-c4cccc(C(=O)N(C)C)c4)c3=O)[C@H]1N2C(=O)NC(C)C", "GFP signal change (wild-type ribosome)": "1.25% (inactive)", "OD600 change": "8.61%", "RFP signal change": "-0.784%"}, {"molecule": "CC(=O)N1C[C@@H]2C(c3ccc(Br)cc3)[C@H](C1)N2C", "note": "(stereo not given in full)", "GFP signal change (wild-type ribosome)": "-0.325% [stronger effect = lower value, DMSO median 0, no signal -100] (inactive) and 1.25% [stronger effect = lower value, DMSO median 0, no signal -100] (inactive)", "OD600 change": "4.6% [measured here: OD600 growth, DMSO median 0, no signal -100] and 7.11% [measured here: OD600 growth, DMSO median 0, no signal -100]", "RFP signal change": "-3.94% [measured here: RFP humanized mutant strains, DMSO median 0, no signal -100, concentration not given here] and 0.471% [measured here: RFP humanized mutant strains, DMSO median 0, no signal -100, concentration not given here]"}, {"molecule": "FC(F)(F)CN1CC2NC(C1)C2c1ccc(Br)cc1", "note": "(stereo not given)", "GFP signal change (wild-type ribosome)": "-1.54% [stronger effect = lower value, DMSO median 0, no signal -100] (inactive)", "OD600 change": "-0.568% [measured here: OD600 growth, DMSO median 0, no signal -100]", "RFP signal change": "-0.0575% [measured here: RFP humanized mutant strains, DMSO median 0, no signal -100, concentration not given here]"}, {"molecule": "CN(C)CC1Oc2ccccc2OC1(O)c1ccccc1", "note": "(stereo not given)", "GFP signal change (wild-type ribosome)": "-40.9% (active)", "OD600 change": "-11.5%", "RFP signal change": "-12.2%"}, {"molecule": "O=C(Cc1ccccc1)N1CCCCN2[C@H](C1)[C@H](c1ccc(C#CC3(O)CCCC3)cc1)[C@@H]2CO", "GFP signal change (wild-type ribosome)": "-0.103% (inactive)", "OD600 change": "-5.65%", "RFP signal change": "-2.06%"}, {"molecule": "CCOc1ccc(-c2cc(C)[n+](CCN(CC)CC)c(-c3ccc(OCC)cc3)c2)cc1", "GFP signal change (wild-type ribosome)": "-47.8% (active)", "OD600 change": "-15.2%", "RFP signal change": "-13.2%"}, {"molecule": "C/C=C/c1ccc(C2[C@@H]3CN(S(C)(=O)=O)C[C@H]2N3)cc1", "note": "(stereo not given in full)", "GFP signal change (wild-type ribosome)": "0.848% [stronger effect = lower value, DMSO median 0, no signal -100] (inactive)", "OD600 change": "10.1% [measured here: OD600 growth, DMSO median 0, no signal -100]", "RFP signal change": "0.743% [measured here: RFP humanized mutant strains, DMSO median 0, no signal -100, concentration not given here]"}, {"molecule": "C/C(=N/O)c1ccc2ccc3ccccc3c2c1", "GFP signal change (wild-type ribosome)": "-48% (active)", "OD600 change": "-16.4%", "RFP signal change": "-10.4%"}, {"molecule": "Brc1ccc2c(c1)CNCc1cnnn1-2", "GFP signal change (wild-type ribosome)": "21.4% [stronger effect = lower value, DMSO median 0, no signal -100] (inactive)", "OD600 change": "6.17% [measured here: OD600 growth, DMSO median 0, no signal -100]", "RFP signal change": "0.786% [measured here: RFP humanized mutant strains, DMSO median 0, no signal -100, concentration not given here]"}, {"molecule": "O=C(O)[C@H]1[C@H](CO)[C@H]2Cn3c(cccc3=O)[C@@H]1N2C(=O)c1ccccc1", "GFP signal change (wild-type ribosome)": "2.42% (inactive)", "OD600 change": "7.83%", "RFP signal change": "-1.92%"}, {"molecule": "FC(F)(F)CN1CC2C(c3ccc(Br)cc3)C(C1)N2CC1CC1", "note": "(stereo not given)", "GFP signal change (wild-type ribosome)": "-5.85% [stronger effect = lower value, DMSO median 0, no signal -100] (inactive)", "OD600 change": "-3.54% [measured here: OD600 growth, DMSO median 0, no signal -100]", "RFP signal change": "-0.25% [measured here: RFP humanized mutant strains, DMSO median 0, no signal -100, concentration not given here]"}, {"molecule": "CN(c1ccccc1)c1ccc([N+](=O)[O-])c2nonc12", "GFP signal change (wild-type ribosome)": "-8.38% (active)", "OD600 change": "-3.73%", "RFP signal change": "-4.23%"}, {"molecule": "COc1ccccc1CN1[C@@H](CO)[C@@H](c2ccccc2)C12CN(C(=O)Cc1ccccc1)C2", "GFP signal change (wild-type ribosome)": "-13.7% [stronger effect = lower value, DMSO median 0, no signal -100] (inactive)", "OD600 change": "-27.1% [measured here: OD600 growth, DMSO median 0, no signal -100]", "RFP signal change": "-0.899% [measured here: RFP humanized mutant strains, DMSO median 0, no signal -100, concentration not given here]"}, {"molecule": "CS(=O)(=O)N1CCC2CCNC2C1", "note": "(stereo not given)", "GFP signal change (wild-type ribosome)": "-44.3% [stronger effect = lower value, DMSO median 0, no signal -100] (inactive)", "OD600 change": "-74.4% [measured here: OD600 growth, DMSO median 0, no signal -100]", "RFP signal change": "-13% [measured here: RFP humanized mutant strains, DMSO median 0, no signal -100, concentration not given here]"}, {"molecule": "O=C1CC(=O)N(Cc2ccccc2)C(=O)N1CCCCCCN1C(=O)CC(=O)N(Cc2ccccc2)C1=O", "GFP signal change (wild-type ribosome)": "-23.4% (active)", "OD600 change": "8%", "RFP signal change": "-3.78%"}, {"molecule": "CCN(CC)c1ccc([N+](=O)[O-])c2cccnc12", "GFP signal change (wild-type ribosome)": "-44.1% (inactive)", "OD600 change": "-57.8%", "RFP signal change": "-2.59%"}]}]}
